Key:
[1] = target: Sphingosine kinase 1 (Homo sapiens) (UniProt Q9NYA1); conditions: at 1 µM;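 note: mean SPHK1 inhibition value reported from the GSK PKIS kinase panel screen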
[2] = target: T1, Sphingosine kinase 2 (Homo sapiens) (UniProt Q9NRA0); conditions: at 0.1 µM
T1 sequence (whole entry): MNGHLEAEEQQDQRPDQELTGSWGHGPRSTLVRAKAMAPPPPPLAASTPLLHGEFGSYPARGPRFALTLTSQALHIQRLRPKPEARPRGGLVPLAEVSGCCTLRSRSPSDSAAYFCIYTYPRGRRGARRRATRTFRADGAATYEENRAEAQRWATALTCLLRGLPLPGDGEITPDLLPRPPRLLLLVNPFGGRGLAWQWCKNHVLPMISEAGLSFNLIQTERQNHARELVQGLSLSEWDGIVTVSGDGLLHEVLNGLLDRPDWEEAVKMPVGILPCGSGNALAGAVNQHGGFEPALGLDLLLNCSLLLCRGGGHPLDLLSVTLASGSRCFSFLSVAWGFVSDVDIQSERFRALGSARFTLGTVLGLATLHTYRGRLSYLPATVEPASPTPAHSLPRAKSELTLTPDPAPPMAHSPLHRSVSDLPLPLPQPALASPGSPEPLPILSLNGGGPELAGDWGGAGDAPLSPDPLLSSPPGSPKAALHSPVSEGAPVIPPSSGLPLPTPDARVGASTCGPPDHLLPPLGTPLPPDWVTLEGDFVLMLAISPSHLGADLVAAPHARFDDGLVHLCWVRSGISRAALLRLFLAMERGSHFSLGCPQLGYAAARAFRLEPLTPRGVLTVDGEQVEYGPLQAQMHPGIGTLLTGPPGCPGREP

[3] = target: T1, Sphingosine kinase 2 (Homo sapiens); conditions: at 1 µM
[4] = target: Casein kinase II subunit alpha (Homo sapiens) (UniProt P68400); conditions: at 0.1 µM
Chain of Casein kinase II subunit alpha (Homo sapiens) (P68400 whole entry, looked up): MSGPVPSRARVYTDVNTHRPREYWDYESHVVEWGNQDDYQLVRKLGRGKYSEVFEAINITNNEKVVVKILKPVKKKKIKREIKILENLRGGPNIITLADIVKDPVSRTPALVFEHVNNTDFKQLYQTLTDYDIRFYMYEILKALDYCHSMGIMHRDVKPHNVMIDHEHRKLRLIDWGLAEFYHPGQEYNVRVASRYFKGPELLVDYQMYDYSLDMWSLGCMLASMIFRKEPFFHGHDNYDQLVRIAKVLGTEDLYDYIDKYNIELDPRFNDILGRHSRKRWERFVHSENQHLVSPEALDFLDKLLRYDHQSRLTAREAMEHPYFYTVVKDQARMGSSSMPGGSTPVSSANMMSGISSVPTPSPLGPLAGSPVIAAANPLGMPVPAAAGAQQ

[5] = target: Casein kinase II subunit alpha (Homo sapiens) (UniProt P68400); conditions: at 1 µM
[6] = target: T2, Inhibitor of nuclear factor kappa-B kinase subunit alpha (Homo sapiens) (UniProt O15111); conditions: at 0.1 µM
T2 sequence (whole entry): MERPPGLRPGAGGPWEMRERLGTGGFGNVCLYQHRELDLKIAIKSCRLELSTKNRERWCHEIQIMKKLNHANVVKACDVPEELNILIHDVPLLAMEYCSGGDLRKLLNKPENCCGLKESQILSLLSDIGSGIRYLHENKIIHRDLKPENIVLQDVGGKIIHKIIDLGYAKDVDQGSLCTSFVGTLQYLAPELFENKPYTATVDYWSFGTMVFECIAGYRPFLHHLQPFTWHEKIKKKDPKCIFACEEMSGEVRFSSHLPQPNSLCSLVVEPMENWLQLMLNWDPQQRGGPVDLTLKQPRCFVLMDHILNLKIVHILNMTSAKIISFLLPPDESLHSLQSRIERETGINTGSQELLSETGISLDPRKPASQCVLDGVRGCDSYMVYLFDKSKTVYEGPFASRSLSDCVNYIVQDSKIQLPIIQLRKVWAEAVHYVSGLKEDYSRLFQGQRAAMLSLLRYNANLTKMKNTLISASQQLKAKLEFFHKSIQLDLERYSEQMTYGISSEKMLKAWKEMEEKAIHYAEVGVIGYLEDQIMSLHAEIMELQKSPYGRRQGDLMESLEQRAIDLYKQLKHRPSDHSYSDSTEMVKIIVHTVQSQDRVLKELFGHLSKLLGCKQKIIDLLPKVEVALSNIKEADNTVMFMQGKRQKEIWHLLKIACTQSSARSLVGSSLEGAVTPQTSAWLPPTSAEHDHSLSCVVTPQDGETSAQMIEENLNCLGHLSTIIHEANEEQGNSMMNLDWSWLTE

[7] = target: T2, Inhibitor of nuclear factor kappa-B kinase subunit alpha (Homo sapiens); conditions: at 1 µM
[8] = target: T3, Inhibitor of nuclear factor kappa-B kinase subunit beta (Homo sapiens) (UniProt O14920); conditions: at 0.1 µM
T3 sequence (whole entry): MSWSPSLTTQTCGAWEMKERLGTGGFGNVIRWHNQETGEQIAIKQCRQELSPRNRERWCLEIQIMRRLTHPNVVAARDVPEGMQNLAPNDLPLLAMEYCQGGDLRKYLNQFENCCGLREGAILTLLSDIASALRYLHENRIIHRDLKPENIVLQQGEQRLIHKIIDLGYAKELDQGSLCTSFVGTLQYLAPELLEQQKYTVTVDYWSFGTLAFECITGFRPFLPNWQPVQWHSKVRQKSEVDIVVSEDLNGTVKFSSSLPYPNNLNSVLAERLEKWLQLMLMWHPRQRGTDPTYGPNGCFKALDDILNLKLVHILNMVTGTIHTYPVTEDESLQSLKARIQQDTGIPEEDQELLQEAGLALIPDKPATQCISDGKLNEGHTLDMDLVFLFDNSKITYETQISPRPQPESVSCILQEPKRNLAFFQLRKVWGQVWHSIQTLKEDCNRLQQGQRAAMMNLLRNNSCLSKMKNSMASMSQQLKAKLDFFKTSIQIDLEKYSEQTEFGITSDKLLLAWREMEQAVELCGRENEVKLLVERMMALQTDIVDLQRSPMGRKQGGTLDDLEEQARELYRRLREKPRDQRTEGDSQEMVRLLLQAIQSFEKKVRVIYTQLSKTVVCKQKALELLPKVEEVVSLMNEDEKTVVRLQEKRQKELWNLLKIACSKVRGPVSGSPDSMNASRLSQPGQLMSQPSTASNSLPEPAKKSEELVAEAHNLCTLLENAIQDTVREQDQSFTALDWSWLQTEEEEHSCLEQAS

[9] = target: T3, Inhibitor of nuclear factor kappa-B kinase subunit beta (Homo sapiens); conditions: at 1 µM
[10] = target: T4, Inhibitor of nuclear factor kappa-B kinase subunit epsilon (Homo sapiens) (UniProt Q14164); conditions: at 0.1 µM
T4 sequence (whole entry): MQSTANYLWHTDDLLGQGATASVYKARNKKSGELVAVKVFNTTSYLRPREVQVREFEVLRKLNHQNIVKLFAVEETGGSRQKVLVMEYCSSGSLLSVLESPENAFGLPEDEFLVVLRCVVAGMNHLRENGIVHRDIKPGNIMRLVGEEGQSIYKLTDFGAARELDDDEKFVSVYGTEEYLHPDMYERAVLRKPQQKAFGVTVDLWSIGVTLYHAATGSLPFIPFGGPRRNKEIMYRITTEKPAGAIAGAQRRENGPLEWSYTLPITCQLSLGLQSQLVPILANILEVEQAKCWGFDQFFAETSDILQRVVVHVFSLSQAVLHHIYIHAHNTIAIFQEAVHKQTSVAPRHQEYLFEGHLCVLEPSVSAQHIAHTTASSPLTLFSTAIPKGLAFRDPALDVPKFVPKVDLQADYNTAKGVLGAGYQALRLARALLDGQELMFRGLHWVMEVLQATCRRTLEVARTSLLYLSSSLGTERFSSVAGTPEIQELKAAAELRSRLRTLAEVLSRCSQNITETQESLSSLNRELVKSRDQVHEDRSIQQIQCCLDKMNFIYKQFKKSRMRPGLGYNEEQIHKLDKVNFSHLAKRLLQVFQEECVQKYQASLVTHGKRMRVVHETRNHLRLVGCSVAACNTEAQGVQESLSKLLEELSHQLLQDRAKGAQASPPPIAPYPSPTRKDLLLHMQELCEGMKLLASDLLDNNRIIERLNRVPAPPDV

[11] = target: T4, Inhibitor of nuclear factor kappa-B kinase subunit epsilon (Homo sapiens); conditions: at 1 µM
[12] = target: T5, Serine/threonine-protein kinase Nek1 (Homo sapiens) (UniProt Q96PY6); conditions: at 0.1 µM
T5 sequence (whole entry): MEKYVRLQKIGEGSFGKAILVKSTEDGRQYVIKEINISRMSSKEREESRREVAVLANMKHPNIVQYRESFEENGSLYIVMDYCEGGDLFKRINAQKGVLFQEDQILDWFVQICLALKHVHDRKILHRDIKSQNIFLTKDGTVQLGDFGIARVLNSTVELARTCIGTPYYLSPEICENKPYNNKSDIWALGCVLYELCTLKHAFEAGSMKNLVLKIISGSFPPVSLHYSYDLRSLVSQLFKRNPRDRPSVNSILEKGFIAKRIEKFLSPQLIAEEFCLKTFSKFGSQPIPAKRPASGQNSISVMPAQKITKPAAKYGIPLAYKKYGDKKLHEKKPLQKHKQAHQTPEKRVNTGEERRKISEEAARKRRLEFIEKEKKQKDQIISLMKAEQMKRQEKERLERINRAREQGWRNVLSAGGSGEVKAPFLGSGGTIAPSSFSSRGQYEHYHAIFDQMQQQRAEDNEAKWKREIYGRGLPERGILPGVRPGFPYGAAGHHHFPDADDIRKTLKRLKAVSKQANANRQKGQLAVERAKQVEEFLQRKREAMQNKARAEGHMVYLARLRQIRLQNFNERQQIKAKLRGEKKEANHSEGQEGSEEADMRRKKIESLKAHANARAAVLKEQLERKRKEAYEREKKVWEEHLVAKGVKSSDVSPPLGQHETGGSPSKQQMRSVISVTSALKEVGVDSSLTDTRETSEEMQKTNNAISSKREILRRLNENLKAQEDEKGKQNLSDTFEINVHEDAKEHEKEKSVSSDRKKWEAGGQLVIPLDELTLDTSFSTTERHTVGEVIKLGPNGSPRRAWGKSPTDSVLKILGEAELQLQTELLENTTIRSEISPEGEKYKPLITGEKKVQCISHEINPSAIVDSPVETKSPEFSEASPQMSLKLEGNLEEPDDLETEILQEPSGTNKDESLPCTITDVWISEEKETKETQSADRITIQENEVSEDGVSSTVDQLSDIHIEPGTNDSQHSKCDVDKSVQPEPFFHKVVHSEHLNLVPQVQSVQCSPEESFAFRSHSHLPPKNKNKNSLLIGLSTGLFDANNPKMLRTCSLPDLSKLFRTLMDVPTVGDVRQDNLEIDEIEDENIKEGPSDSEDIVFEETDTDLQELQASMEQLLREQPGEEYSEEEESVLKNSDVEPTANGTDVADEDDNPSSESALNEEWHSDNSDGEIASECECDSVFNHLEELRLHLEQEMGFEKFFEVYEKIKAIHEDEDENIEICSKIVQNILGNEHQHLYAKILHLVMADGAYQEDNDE

[13] = target: T5, Serine/threonine-protein kinase Nek1 (Homo sapiens); conditions: at 1 µM
[14] = target: T6, Serine/threonine-protein kinase Nek2 (Homo sapiens) (UniProt P51955); conditions: at 0.1 µM
T6 sequence (whole entry): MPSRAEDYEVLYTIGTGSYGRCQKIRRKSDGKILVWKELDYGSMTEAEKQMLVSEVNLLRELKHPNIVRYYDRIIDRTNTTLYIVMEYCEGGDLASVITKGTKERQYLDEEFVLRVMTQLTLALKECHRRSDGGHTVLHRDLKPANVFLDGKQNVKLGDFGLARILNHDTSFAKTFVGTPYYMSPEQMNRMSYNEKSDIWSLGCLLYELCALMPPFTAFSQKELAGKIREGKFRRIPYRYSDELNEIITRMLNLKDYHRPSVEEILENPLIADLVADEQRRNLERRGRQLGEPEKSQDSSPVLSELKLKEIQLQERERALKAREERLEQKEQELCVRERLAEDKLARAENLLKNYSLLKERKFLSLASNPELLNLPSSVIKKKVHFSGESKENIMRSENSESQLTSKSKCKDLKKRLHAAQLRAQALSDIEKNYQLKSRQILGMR

[15] = target: T6, Serine/threonine-protein kinase Nek2 (Homo sapiens); conditions: at 1 µM
[16] = target: Serine/threonine-protein kinase Nek6 (Homo sapiens) (UniProt Q9HC98); conditions: at 0.1 µM
Chain of Serine/threonine-protein kinase Nek6 (Homo sapiens) (Q9HC98 whole entry): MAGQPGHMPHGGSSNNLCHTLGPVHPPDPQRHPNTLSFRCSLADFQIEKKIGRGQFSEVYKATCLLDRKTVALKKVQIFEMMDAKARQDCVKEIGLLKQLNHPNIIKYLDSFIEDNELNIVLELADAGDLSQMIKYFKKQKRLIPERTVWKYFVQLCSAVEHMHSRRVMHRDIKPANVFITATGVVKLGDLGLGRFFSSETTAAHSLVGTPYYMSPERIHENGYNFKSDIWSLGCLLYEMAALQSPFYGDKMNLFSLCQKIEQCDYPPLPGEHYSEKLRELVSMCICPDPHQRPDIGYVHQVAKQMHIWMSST

[17] = target: Serine/threonine-protein kinase Nek6 (Homo sapiens) (UniProt Q9HC98); conditions: at 1 µM
[18] = target: Serine/threonine-protein kinase Nek7 (Homo sapiens) (UniProt Q8TDX7); conditions: at 0.1 µM
Chain of Serine/threonine-protein kinase Nek7 (Homo sapiens) (Q8TDX7 whole entry, looked up): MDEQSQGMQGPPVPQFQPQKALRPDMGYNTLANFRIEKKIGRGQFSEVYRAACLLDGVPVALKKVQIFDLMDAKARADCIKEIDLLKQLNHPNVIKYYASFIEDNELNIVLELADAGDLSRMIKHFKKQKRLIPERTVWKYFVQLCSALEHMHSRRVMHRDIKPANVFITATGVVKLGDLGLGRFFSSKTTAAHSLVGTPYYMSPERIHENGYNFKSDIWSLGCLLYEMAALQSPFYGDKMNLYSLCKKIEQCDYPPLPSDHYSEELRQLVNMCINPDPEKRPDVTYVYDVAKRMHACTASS

[19] = target: Serine/threonine-protein kinase Nek7 (Homo sapiens) (UniProt Q8TDX7); conditions: at 1 µM
[20] = target: T7, Serine/threonine-protein kinase Nek9 (Homo sapiens) (UniProt Q8TD19); conditions: at 0.1 µM;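 note: reported value is the mean percent inhibition of NEK9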
T7 sequence (whole entry): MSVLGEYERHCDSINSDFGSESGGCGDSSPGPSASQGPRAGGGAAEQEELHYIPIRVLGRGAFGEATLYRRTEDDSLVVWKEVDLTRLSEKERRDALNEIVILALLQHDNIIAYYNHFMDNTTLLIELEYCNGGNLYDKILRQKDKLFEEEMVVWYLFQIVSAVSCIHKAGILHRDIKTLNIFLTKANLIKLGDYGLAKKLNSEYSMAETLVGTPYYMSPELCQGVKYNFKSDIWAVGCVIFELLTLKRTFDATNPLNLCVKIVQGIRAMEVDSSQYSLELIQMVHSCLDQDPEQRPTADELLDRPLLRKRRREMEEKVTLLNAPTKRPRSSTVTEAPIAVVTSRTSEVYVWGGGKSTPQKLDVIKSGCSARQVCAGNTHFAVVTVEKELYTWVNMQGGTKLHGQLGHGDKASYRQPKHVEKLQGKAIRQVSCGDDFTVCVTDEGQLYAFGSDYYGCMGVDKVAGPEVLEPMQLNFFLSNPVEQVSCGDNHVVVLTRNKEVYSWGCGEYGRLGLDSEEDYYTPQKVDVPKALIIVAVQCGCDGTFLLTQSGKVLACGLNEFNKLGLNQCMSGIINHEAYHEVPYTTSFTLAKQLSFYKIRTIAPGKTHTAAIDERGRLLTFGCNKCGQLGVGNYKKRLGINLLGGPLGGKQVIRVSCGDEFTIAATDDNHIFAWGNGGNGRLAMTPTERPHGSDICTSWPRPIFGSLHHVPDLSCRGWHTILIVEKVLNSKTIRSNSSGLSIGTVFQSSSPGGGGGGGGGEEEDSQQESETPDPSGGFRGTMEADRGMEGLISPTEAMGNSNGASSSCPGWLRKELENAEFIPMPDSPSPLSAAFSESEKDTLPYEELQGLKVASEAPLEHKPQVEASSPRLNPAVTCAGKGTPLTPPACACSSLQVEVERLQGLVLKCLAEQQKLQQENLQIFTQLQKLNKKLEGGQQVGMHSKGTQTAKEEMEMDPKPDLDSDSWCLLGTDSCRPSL

Chain of Sphingosine kinase 1 (Homo sapiens) (Q9NYA1 whole entry): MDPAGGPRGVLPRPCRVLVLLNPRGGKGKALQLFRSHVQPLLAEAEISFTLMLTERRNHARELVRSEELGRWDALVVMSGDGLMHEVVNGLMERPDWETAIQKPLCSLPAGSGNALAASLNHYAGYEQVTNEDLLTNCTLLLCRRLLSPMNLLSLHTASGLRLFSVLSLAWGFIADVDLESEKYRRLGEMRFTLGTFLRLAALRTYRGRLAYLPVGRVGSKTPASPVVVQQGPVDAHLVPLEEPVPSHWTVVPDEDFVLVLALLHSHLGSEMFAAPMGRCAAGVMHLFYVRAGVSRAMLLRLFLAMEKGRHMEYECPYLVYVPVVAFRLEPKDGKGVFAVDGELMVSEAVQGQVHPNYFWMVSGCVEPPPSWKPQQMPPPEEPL

## CCn1c(-c2nonc2N)nc2c(N3CCCC3)nccc21
[1]
  inhibition: -1.44%
[2]
  inhibition: 0.74%
[3]
  inhibition: -0.77%
[4]
  inhibition: -0.14%
[5]
  inhibition: -0.49%
[6]
  inhibition: 8.52%
[7]
  inhibition: 5.88%
[8]
  inhibition: 0.45%
[9]
  inhibition: -0.76%
[10]
  inhibition: -2.71%
[11]
  inhibition: -2.89%
[12]
  inhibition: -0.04%
[13]
  inhibition: 0.27%
[14]
  inhibition: -0.88%
[15]
  inhibition: -0.91%
[16]
  inhibition: 0.88%
[17]
  inhibition: -1.63%
[18]
  inhibition: 2.1%
[19]
  inhibition: -1.35%
[20]
  inhibition: 2.28%

— ChEMBL document CHEMBL1961873, “Compounds: GSK PKIS; Assays: Nanosyn kinase panel” (2012)
